{"source": "the supplement of paper PMC4188521", "data": [{"compound": "CCc1cnn2c(NCc3ccc[n+]([O-])c3)cc(N3CCCC[C@H]3CCO)nc12 [dinaciclib]", "experiment": "cell viability remaining relative to DMSO control; higher = less cytotoxic (more viable cells)", "details": "100 nM; 24 h", "procedure,_shortened": "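Remaining viability, expressed as a percentage of the DMSO control, compares luminescence in treated wells with that in DMSO-treated control wells. Solid tumour cell lines from commercial banks received 100 nM of the test compound for 24 hr, with final DMSO kept at ≤0.2%. Viability was read as ATP luminescence using CellTiter-Glo, and values are means from 2–6 plates run in triplicate wells.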", "units": {"cell viability remaining": "%"}, "values": [{"target": "SKMEL5", "cell viability remaining": 76.8}, {"target": "DAOY", "cell viability remaining": 23.4}, {"target": "H2030", "cell viability remaining": 91.9}, {"target": "LS1034", "cell viability remaining": 75}, {"target": "G401", "cell viability remaining": 10.4}, {"target": "T47D", "cell viability remaining": 87.6}, {"target": "HEC1B", "cell viability remaining": 94.1}, {"target": "H2452", "cell viability remaining": 21.1}, {"target": "CAL120", "cell viability remaining": 76.8}, {"target": "EFO21", "cell viability remaining": 93.6}, {"target": "CAL54", "cell viability remaining": 78.9}, {"target": "ACHN", "cell viability remaining": 72.1}, {"target": "HUPT4", "cell viability remaining": 9.8}, {"target": "AGS", "cell viability remaining": 46.7}, {"target": "SNU5", "cell viability remaining": 69.5}, {"target": "SW1417", "cell viability remaining": 83.7}, {"target": "HUTU80", "cell viability remaining": 27.1}, {"target": "DU4475", "cell viability remaining": 72.3}, {"target": "SNGM", "cell viability remaining": 98.3}, {"target": "H1975", "cell viability remaining": 69.4}, {"target": "H520", "cell viability remaining": 30.8}, {"target": "786O", "cell viability remaining": 44.3}, {"target": "CCFSTTG1", "cell viability remaining": 70.6}, {"target": "BXPC3", "cell viability remaining": 29.4}, {"target": "HEC1A", "cell viability remaining": 49}, {"target": "SKMEL1", "cell viability remaining": 68.9}, {"target": "HEC151", "cell viability remaining": 39}, {"target": "HOS", "cell viability remaining": 36.2}, {"target": "HCT15", "cell viability remaining": 45.4}, {"target": "H747", "cell viability remaining": 73}, {"target": "H526", "cell viability remaining": 16.7}, {"target": "DV90", "cell viability remaining": 56.2}, {"target": "CORL23", "cell viability remaining": 62.8}, {"target": "DBTRG05MG", "cell viability remaining": 81.7}]}]}
